Source: PubChem BioAssay (EPA / NIEHS)
Results filed as inconclusive are left out. Calls of active or inactive are those of the source. How the source made its calls: active means hit-call score of the fitted dose curve at least 0.9, where 1 is the maximum; inconclusive means response in the unintended direction; inactive means score below 0.9.

read-out: glucuronosyltransferase (UGT1A1), UGT1A1 (gene 54658); experiment: CLD_UGT1A1_24hr: CellzDirect (CLD) Gene Expression Assay for glucuronosyltransferase (UGT1A1) at 24 hours (AID 2283696)
Description: CLD_24hr is a cell-based, multiplexed-readout assay that uses hepatocyte, a human liver primary cell, with measurements taken at 24 hours after chemical dosing in a 96-well plate.CLD_UGT1A1_24hr is one of 16 assay component(s) measured or calculated from the CLD_24hr assay. It is designed to make measurements of mRNA induction, a form of inducible reporter, as detected with chemiluminescence signals by Quantitative Nuclease Protection Assay (qNPA) technology.Data from the assay component CLD_UGT1A1_24hr was analyzed at the endpoint, CLD_UGT1A1_24hr, in the positive analysis fitting direction relative to DMSO as the negative control and baseline of activity. Using a type of inducible reporter, gain-of-signal activity can be used to understand changes in the reporter gene as they relate to the gene UGT1A1. Furthermore, this assay endpoint can be referred to as a primary readout. To generalize the intended target to other relatable targets, this assay endpoint is annotated to the transferase intended target family, where subfamily is glucuronosyltransferase.
Human hepatocyte cultures were treated daily for two consecutive days with fresh dosing solutions containing appropriate concentrations of the 320 ToxCast chemicals (chemical identities were blinded to CellzDirect and other ToxCast collaborators), vehicle control (0.2% DMSO), and positive control inducers as summarized in Table 1. Due to the large number of treatment groups and chemicals examined, the ToxCast chemicals were divided into two groups (spanning two independent cultures of hepatocytes from separate donor preparations (Hu778: ToxCast plates 1 and 2; Hu776: ToxCast plates 3 and 4). Each preparation of human hepatocyte cultures was treated with respective vehicle control, medium only control, set of six positive controls/reference chemicals for the five hepatic receptor pathways, and a subset of eight of the ToxCast chemicals (indoxacarb, pyrithiobac-sodium, norflurazon, cyhalofop-butyl, methomyl, thiram, acetochlor, and propiconazole). These replicate data, coupled with internal replicates designed within the blinded ToxCast chemical library, provided additional data to evaluate interindividual differences between hepatocyte preparations and their potential impact on chemical profiles.Cell morphology and integrity were evaluated using phase-contrast microscopy as an indicator of hepatocyte cell health (Tyson & Green, 1987). Cultures for each treatment group (i.e., media, vehicle [0.2% DMSO], positive control inducers [multiple concentrations], and the ToxCast chemicals [multiple concentrations]) were observed and cell morphology was assessed relative to vehicle control cultures at each harvest time point (0, 6, 24, or 48 h). […] Images were evaluated at the conclusion of the study to assess changes in cell integrity and account for the effects of chemical exposure on uncharacteristic changes in concentration-dependent gene expression profiles. The results from these determinations of apparent cytotoxicity were annotated (yes/no) alongside the corresponding qNPA data for reference.At the conclusion of each treatment period, hepatocyte cultures (96-well) were washed with 1 volume of HBSS, lysed by addition of 25 ul ArrayPlate lysis buffer (HTG, Tucson, AZ), and 70 ul/well of Denaturation Oil, denatured by incubation at 95C for 10 min, and frozen at approximately -70C until analysis by nuclease protection assay (qNPA) (Roberts et al., 2007). For qNPA analysis, cell lysates were thawed at 50C for approximately 30 min, qNPA probes were added, and samples were incubated at 95C for 10 min to begin the detection process by denaturing the target RNA, dissociating the duplexes and secondary structure hybridization. At the conclusion of the hybridization period, S1 nuclease reagent was added to each sample to digest all nonprotected nucleotides at 50C for 60-90 min. […]

Row | SMILES | outcome | AC50
1 | CNC(=O)/C=C(\C)OP(=O)(OC)OC | inactive | 
2 | CCC(C)(NC(=O)c1cc(Cl)c(C)c(Cl)c1)C(=O)CCl (stereo not given) | inactive | 
3 | CC(C)(C)C(O)C(Oc1ccc(Cl)cc1)n1cncn1 (stereo not given) |  | 6.66 µM (active)
4 | CNC(=O)CSP(=S)(OC)OC | inactive | 
5 | COC(=O)c1ccccc1S(=O)(=O)NC(=O)Nc1nc(C)nc(OC)n1 | inactive | 
6 | COP(=S)(OC)Oc1ccc([N+](=O)[O-])cc1 | inactive | 
7 | CNC(=O)Oc1ccccc1OC(C)C | inactive | 
8 | CCN(CC)C(=O)SCc1ccc(Cl)cc1 | inactive | 
9 | Clc1ccccc1-c1nnc(-c2ccccc2Cl)nn1 | inactive | 
10 | Cc1[nH]c(=O)n(C(C)(C)C)c(=O)c1Cl | inactive | 
11 | COC(=O)c1ccccc1S(=O)(=O)NC(=O)N(C)c1nc(C)nc(OC)n1 | inactive | 
12 | OCCOc1ccccc1 | inactive | 
13 | COC(=O)c1ccccc1CS(=O)(=O)NC(=O)Nc1nc(OC)cc(OC)n1 | inactive | 
14 | O=S(=O)(O)C(F)(F)C(F)(F)C(F)(F)C(F)(F)C(F)(F)C(F)(F)C(F)(F)C(F)(F)F | inactive | 
15 | CC1(C)C(C=C(Cl)Cl)C1C(=O)OC(C#N)c1ccc(F)c(Oc2ccccc2)c1 (stereo not given) | inactive | 
16 | O=[N+]([O-])/N=C1\NCCN1Cc1ccc(Cl)nc1 | inactive | 
17 | O=C1c2ccccc2C(=O)N1SC(Cl)(Cl)Cl | inactive | 
18 | CCC(C)(C)C(=O)OC1=C(c2ccc(Cl)cc2Cl)C(=O)OC12CCCCC2 | inactive | 
19 | CCS(=O)(=O)c1cccnc1S(=O)(=O)NC(=O)Nc1nc(OC)cc(OC)n1 | inactive | 
20 | COP(=O)(OC)OC=C(Cl)Cl | inactive | 

Row | SMILES | outcome | AC50
21 | O=C(O)COc1ccc(Cl)cc1Cl | inactive | 
22 | O=S1OCC2C(CO1)C1(Cl)C(Cl)=C(Cl)C2(Cl)C1(Cl)Cl (stereo not given) | inactive | 
23 | ClC1C(Cl)C(Cl)C(Cl)C(Cl)C1Cl (stereo not given) | inactive | 
24 | COc1cc(OC)nc(NC(=O)NS(=O)(=O)c2cc(NC=O)ccc2C(=O)N(C)C)n1 | inactive | 
25 | COc1nn(CSP(=S)(OC)OC)c(=O)s1 | inactive | 
26 | CCOC1Oc2ccc(OS(C)(=O)=O)cc2C1(C)C (stereo not given) | inactive | 
27 | CCc1ccc(C(=O)NN(C(=O)c2cc(C)cc(C)c2)C(C)(C)C)cc1 |  | 4.06 µM (active)
28 | O=C(NC(=O)c1c(F)cccc1F)Nc1ccc(OC(F)(F)C(F)OC(F)(F)F)c(Cl)c1 (stereo not given) | inactive | 
29 | Oc1ccc(Cl)cc1Cc1ccccc1 | inactive | 
30 | CCOCN(C(=O)CCl)c1c(C)cccc1CC | inactive | 
31 | Oc1cc(Cl)ccc1Oc1ccc(Cl)cc1Cl | inactive | 
32 | CCOc1nc(NC)nc(NC(=O)NS(=O)(=O)c2ccccc2C(=O)OC)n1 | inactive | 
33 | CCCN(CCC)c1c([N+](=O)[O-])cc(C(F)(F)F)cc1[N+](=O)[O-] | inactive | 
34 | CN1CSC(=S)N(C)C1 | inactive | 
35 | C#CCN1C(=O)COc2cc(F)c(N3C(=O)C4=C(CCCC4)C3=O)cc21 | inactive | 
36 | COP(=S)(OC)Oc1ccc(SC)c(C)c1 | inactive | 
37 | CC(C)(C)C(O)/C(=C\c1ccc(Cl)cc1Cl)n1cncn1 (stereo not given) | inactive | 
38 | CC(C)N(C(=O)COc1nnc(C(F)(F)F)s1)c1ccc(F)cc1 | inactive | 
39 | O=[N+]([O-])c1c(Cl)c(Cl)c(Cl)c(Cl)c1Cl | inactive | 
40 | CCC(C)Nc1c([N+](=O)[O-])cc(C(C)(C)C)cc1[N+](=O)[O-] (stereo not given) | inactive | 
